PLCg1 inh – blocks human PLC-gamma1 enzyme activity | P19174 | purified PLC-gamma1, fluorogenic substrate, fluorescence | inhibition, % at 12.2 µM | actives 0.84% (n = 370,000) | AID 720700; in the data active = inhibition above about 9.5%
PLCb3 inh – inhibitors of human phospholipase C beta3; Q01970; Purified PLC-beta3, fluorogenic substrate, fluorescence; inhibition, % at 12.2 µM; actives 0.18% (n = 370,000); AID 720704;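 also: 0% = median of compound wells on plate and 100% = full blocker control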
ADAM17 inh – ADAM17 inhibition, QFRET primary screen; actives 0.83% (n = 370,000); AID 720648; P78536; inhibition, % at 6.95 µM; recombinant ADAM17, EDANS/DABCYL FRET peptide cleavage;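 active = inhibition above the mean of compounds lying between control limits plus 3 SD, set per campaign, cut at about 8.5% in these data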;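 also: 0% = DMSO-only wells as the low control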
Rce1 inh – inhibitors of yeast Ras-converting enzyme; Q03530; yeast membranes, quenched prenylated peptide cleavage fluorescence; calls only; actives 0.27% (n = 290,000);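 active = fall in fluorescence gain of 50% or more versus controls, with final raw signal at or below 3038400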;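 also: plate controls were neutral control wells for no effect and wells lacking membranes for full effect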
ADAM10 inh – ADAM10 inhibition, QFRET primary screen. recombinant ADAM10, EDANS/DABCYL FRET peptide cleavage, 3 h. inhibition, % at 7 µM. actives 0.62% (n = 370,000). AID 720582;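 active = inhibition above a per-campaign cutoff equal to the mean of compounds falling between control-based bounds plus 3 SD, cut at about 20% in these data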;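 also: 0% = DMSO wells while the 100% control is not disclosed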
PLCg1 ctr – counter-screen for PLC-beta3 inhibitors: inhibitors of human PLC-gamma1 | shares compounds with PLCg1 inh | purified PLC-gamma1, fluorogenic substrate, fluorescence | inhibition, % at 12.3 µM | actives 3.1% (n = 3,300); in the data active = inhibition above about 9.5%
PLCb3 confirm – human PLC-beta3 inhibition, confirmation; AID 743261; purified PLC-beta3, fluorogenic substrate fluorescence; shares compounds with PLCg1 inh; actives 1% (n = 3,300); inhibition, % at 12.3 µM
* = called active by the depositor; i = inactive; · = no result given. Most compounds without a hit are left out; they make up all but 2.1% or so of the library. Rule as the data show it, unless noted: active = inhibition above about 11%; inactive = the rest.

SMILES | PLCg1 inh | PLCb3 inh | ADAM17 inh | Rce1 inh | ADAM10 inh | PLCg1 ctr | PLCb3 confirm
CCn1c(SCC(=O)N/N=C/C=C/c2ccccc2[N+](=O)[O-])nnc1-c1ccc(Cl)cc1 | 0 | 0 | -3 | i | -3 | · | ·
CC1(C(=O)NS(=O)(=O)c2cccc(C#N)c2)CCN1C(=O)c1ccco1 (stereo unspecified) | 6 | 3 | -4 | · | -6 | · | ·
Cc1onc(-c2c(F)cccc2Cl)c1C(=O)N1C=CC(C(F)(F)Cl)=NCC1 | 13* | 11* | 5 | i | 8 | 1 | 5
CC(=O)c1ccc(NC(=O)NC2CCCCN(Cc3cccc(Cl)c3)C2=O)cc1 (stereo unspecified) | 11* | 7 | 7 | · | 11 | 0 | -1
Cc1ccccc1C(=O)N=c1sccn1C | -6 | -11 | -3 | i | 10 | · | ·
CNC(=O)C1=C(C)n2c(nc3ccccc32)NC1c1ccc(OC)cc1 (stereo unspecified) | -20 | -22 | -8 | i | -22 | · | ·
O=C(COc1ccccc1Cl)N1CCCC1 | 1 | 1 | -2 | i | 3 | · | ·
Cc1ccc(NC(=O)/C=C/c2ccco2)cc1S(=O)(=O)N1CCCCCC1 | -26 | -44 | -10 | i | -22 | · | ·
CCC(=O)Nc1cccc2ccccc12 | 11* | -3 | -6 | i | -4 | 6 | 3
O=C(NC1CCCC1)C(c1ccccc1)N(C(=O)c1ccco1)C1CCCC1 (stereo unspecified) | 9.9* | -3 | -1 | i | -3 | -7 | -1
CCc1ccc(CCNC(=O)OCCCN2CCC3(CCC(C)CC3)C2=O)cc1 (stereo unspecified) | -1 | 2 | 0 | · | 4 | · | ·
CC(=O)NS(=O)(=O)c1ccc(N=NN2CCOCC2)cc1 | 9.8* | 11* | 5 | i | 14 | -2 | 0
CCOCCn1c(C(C)O)nc2ccccc21 (stereo unspecified) | 10* | 4 | -6 | i | -5 | -6 | 0
COc1ccc(-c2cc(C(F)(F)F)nc(SCC(=O)NCc3ccco3)n2)cc1OC | i | i | -106 | i | -282 | · | ·
CCOC(=O)N[C@H](C(=O)N1CCC[C@H]1C(=O)NC1CCCC1)C1CCCCC1 | -1 | 0 | -6 | · | 1 | · | ·
COc1ccc(CCNC(=O)c2ccccc2NC(=O)C2=C(C)OCCS2)cc1OC | 2 | -6 | 1 | i | -4 | · | ·
COc1ccc(N2CCN(C(CNC(=O)C(=O)NCCC3=CCCCC3)c3ccco3)CC2)cc1 (stereo unspecified) | 2 | 2 | -2 | i | 8 | · | ·
Nn1cnnc1N/N=C/c1ccc(Cl)c([N+](=O)[O-])c1 | 12* | 5 | 3 | i | 10 | -4 | -1
Fc1ccc(C(c2nnnn2Cc2cccs2)N2CCN(c3ccccc3)CC2)cc1 (stereo unspecified) | 3 | 2 | -3 | i | -4 | · | ·
COC(=O)C(Cc1ccc(O)cc1)NC(=O)C(C)NC(=O)c1ccc(C(C)(C)C)cc1 (stereo unspecified) | 9.7* | 2 | 5 | i | 7 | 6 | -14
COC(=O)[C@@]1(C(C)C)N=C(c2cc(OC)c(OC)c(OC)c2)[C@]2(O1)C(=O)N(C)c1ccccc12 | 1 | 5 | -3 | · | -7 | · | ·
CNc1nc(C)nc(N/N=C/c2ccccc2)n1 | 11* | 7 | 3 | i | 0 | -2 | -3
CCC1CCCCN1C(=O)CSc1nc2ncccc2[nH]1 (stereo unspecified) | 11* | -7 | 2 | i | -8 | -4 | -3
CCCCn1c(SCC(=O)Nc2cc(C)on2)nnc1-c1cccs1 | 2 | -2 | -3 | i | -2 | · | ·
COc1cccc(OC)c1C(=O)Nc1ccc2c(c1)OCCO2 | 4 | 4 | -1 | i | 0 | · | ·
SMILES | PLCg1 inh | PLCb3 inh | ADAM17 inh | Rce1 inh | ADAM10 inh | PLCg1 ctr | PLCb3 confirm
Cc1ccc([C@@H]2CC(=O)[C@@H]3CN(S(=O)(=O)c4ccc(C)cc4)[C@H](c4ccccc4F)C[C@@H]3N2S(=O)(=O)c2ccc(C)cc2)cc1 | 1 | 2 | -1 | · | 0 | · | ·
O=C1CN(C(=O)COC(=O)c2cccc(Br)c2)c2ccccc2N1 | 14* | -10 | 0 | · | -2 | -2 | -1
CN(Cc1cn(-c2ccccc2)nc1-c1cc2ccccc2o1)C(=O)CCC(=O)O | 10* | 0 | -38 | i | -128 | -6 | -3
O=Cc1cn(-c2ccccc2)nc1-c1ccccc1 | -1 | -5 | -1 | i | 1 | · | ·
Cc1cccc(NC(=S)N2CCC(N(C)CC3CCCO3)CC2)c1 (stereo unspecified) | 9.7* | 0 | 1 | i | 9 | -2 | 1
CCCCN(CCCC)C(=S)N/N=C/c1c(C)[nH]n(-c2ccccc2)c1=O | 9.9* | 5 | 2 | i | -5 | -9 | -21
C=CC[C@@H](CC(=O)N[C@H](CO)Cc1ccccc1)C(=O)N[C@@H](COC(=O)[C@@H](CC=C)CC(=O)OC(C)(C)C)Cc1c[nH]c2ccccc12 | 12* | 3 | 5 | · | 17 | -5 | 2
COc1ccc(C(=O)NCc2nnc(SCC(=O)N3CCCC3)o2)cc1OC | -2 | -8 | -8 | i | -7 | · | ·
O=C(CCCN1C(=O)c2ccccc2C1=O)Nc1nccs1 | 14* | 2 | -4 | i | 6 | -3 | 1
OCC1OC(n2cnc3c(=S)nc[nH]c32)CC1O (stereo unspecified) | 10* | 0 | -8 | · | -3 | -3 | 2
CSCCC(NS(=O)(=O)c1ccc(Cl)cc1)C(=O)OCC(=O)c1ccc(F)cc1 (stereo unspecified) | 5 | 12* | 5 | i | 13 | -2 | -1
Cc1onc(-c2ccccc2Cl)c1C(=O)Nc1cccc(S(=O)(=O)N2CCOCC2)c1 | 2 | -3 | 0 | · | -17 | · | ·
O=C(O)c1ccc([N+](=O)[O-])cc1 | 13* | -3 | 2 | · | 9 | -1 | 3
CCCCCCSc1ccc([C@H]2N[C@@](CC(C)C)(C(=O)OC)[C@H]3C(=O)N(CC)C(=O)[C@@H]23)cc1 | 16* | 6 | 4 | i | 0 | -1 | 1
Cc1ccccc1S(=O)(=O)NC(=O)C1(C)CCN1C(=O)C1(c2ccccc2)CC1 (stereo unspecified) | -4 | 2 | -4 | · | -11 | · | ·
CC(=O)N(CN1C(=O)c2ccccc2C1=O)c1ccccc1 | 2 | 1 | -4 | i | -2 | · | ·
O=C(CSc1nc2ccccc2s1)Nc1cc(S(=O)(=O)N2CCOCC2)ccc1O | 1 | 0 | 0 | i | 6 | · | ·
Cc1ccc(NC(=O)/C(C#N)=C/c2cc(C)n(-c3ccc(N4CCOCC4)c([N+](=O)[O-])c3)c2C)c(C)c1 | 0 | -2 | -4 | i | 0 | · | ·
C=CC[C@]12CCc3sccc3C1N(c1ccc(C(=O)OCC)cc1)C2=O (stereo partly specified) | 1 | -1 | 2 | · | 3 | · | ·
